# Columns and labels:
# Assay in all cases: PBM binding z-score (relative to random genomic background probes); higher = stronger binding; sequences stand for … in GC…GCGATTGACAGCGTAGAATGAAGG
# [1] = system: FXR:RXRa (NR concentration 270 nM, RXRa partner concentration 90 nM)
# Method in brief: (§1)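 Regression normalization was applied to scanned fluorescence from custom Agilent 4×180K protein-binding microarrays. Before scanning, arrays were incubated 1 h with ligand-free nuclear receptor dimers, and binding was detected with antibodies against each partner (one per run). Binding z-scores use the random background probes as reference.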
# [2] = system: LXRa:RXRa (NR concentration 270 nM, RXRa partner concentration 90 nM)
# Method in brief: as §1
# [3] = system: LXRa homodimer (NR concentration 270 nM)
# Method in brief: as §1
# [4] = system: LXRb:RXRa (NR concentration 270 nM, RXRa partner concentration 90 nM)
# Method in brief: as §1
# [5] = system: LXRb homodimer (NR concentration 270 nM)
# Method in brief: as §1
# [6] = system: PPARa:RXRa (NR concentration 270 nM, RXRa partner concentration 90 nM)
# Method in brief: as §1
# [7] = system: PPARg:RXRa (NR concentration 180 nM, RXRa partner concentration 90 nM)
# Method in brief: as §1
# [8] = system: PPARg:RXRa 270nM:90nM, anti-RXR (NR concentration 270 nM, RXRa partner concentration 90 nM)
# Method in brief: as §1
# [9] = system: PPARg:RXRa 30nM:10nM, anti-RXR (NR concentration 30 nM, RXRa partner concentration 10 nM)
# Method in brief: as §1
# [10] = system: PPARg:RXRa 90nM:30nM, anti-RXR (NR concentration 90 nM, RXRa partner concentration 30 nM)
# Method in brief: as §1
# [11] = system: PPARg:RXRa DBDmut IVT, anti-RXR (DBD mutation: RXRa K156A/R161A, NR concentration 270 nM, RXRa partner concentration 90 nM)
# Method in brief: as §1
# [12] = system: PPARg:RXRa IVT, anti-PPARg (NR concentration 270 nM, RXRa partner concentration 90 nM)
# Method in brief: as §1
# [13] = system: PPARg DBDmut IVT, anti-PPARg (DBD mutation: PPARg1 K132A/R137A, NR concentration 270 nM)
# Method in brief: as §1
# [14] = system: PPARg homodimer (NR concentration 180 nM)
# Method in brief: as §1
# [15] = system: PXR:RXRa (NR concentration 270 nM, RXRa partner concentration 90 nM)
# Method in brief: as §1
# [16] = system: PXR homodimer (NR concentration 270 nM)
# Method in brief: as §1
# [17] = system: RARa:RXR (NR concentration 270 nM, RXRa partner concentration 90 nM)
# Method in brief: as §1
# [18] = system: RARa homodimer (NR concentration 270 nM)
# Method in brief: as §1
# [19] = system: RARb:RXRa (NR concentration 270 nM, RXRa partner concentration 90 nM)
# Method in brief: as §1
Sequence,PBM binding z-score [1],PBM binding z-score [2],PBM binding z-score [3],PBM binding z-score [4],PBM binding z-score [5],PBM binding z-score [6],PBM binding z-score [7],PBM binding z-score [8],PBM binding z-score [9],PBM binding z-score [10],PBM binding z-score [11],PBM binding z-score [12],PBM binding z-score [13],PBM binding z-score [14],PBM binding z-score [15],PBM binding z-score [16],PBM binding z-score [17],PBM binding z-score [18],PBM binding z-score [19]
ATATATAGGTTAGGGTCATTCAGAAAGTAGGGAA,5.26,4.34,1.79,4.71,2.26,5.6,8.16,6.57,4.73,6.58,6.92,6.72,2.87,4.26,4.79,2.81,5.43,2.83,3.58
ATATGTAGGTTAGGGTCATTCCGAAAGTAGGGAA,4.95,3.68,1.27,4.26,1.53,5.69,7.77,6.58,4.22,6.26,6.18,6.86,1.28,2.67,4.29,1.79,4.8,1.82,3.43
ATATGTAGGTTAGGGTCAATCAGAAAGTAGGGAA,4.67,3.66,0.491,3.9,1.23,5.48,7.67,6.41,3.89,5.93,6.1,6.62,1.96,2.82,3.61,1.38,4.43,1.88,3.59
CGAACTAGGTCACCAGGAAAGTGAAGAGGTTGGA,3.52,2.48,-0.13,1.69,-0.3,5.05,8.48,7.2,5.35,6.86,8.65,8.74,0.796,2.05,1.48,-0.0939,2.37,0.814,4.29
CGACCTAGGTCACCAGGACAGTGAAGAGGTTGGA,4.89,2.91,-0.161,2.09,-0.881,4.22,5.25,4.5,1.21,3.13,4.19,4.65,-0.593,1.87,1.62,-0.328,2.95,-0.595,4.37
ATATGTAGGTTAGGGTCGTTCAGAAAGTAGGGAA,2.59,2.54,0.724,3.09,1.65,4.31,5.88,4.99,2.44,4.12,6.06,6.47,2.98,2.38,2.11,1.67,2.37,1.51,1.92
CGAGCTAGGTCACCAGGACAGTGAAGAGGTTGGA,3.66,2.28,-0.245,1.56,-0.77,3.81,3.74,3.66,0.712,2.68,3.94,4.43,-1.08,1.48,1.35,-0.379,2.36,0.327,4.16
AAATGTAGGTTAGGGTCATTCAGAAAGTAGGGAA,5.35,4.2,1.68,4.67,1.5,5.81,8.25,6.63,5.16,6.92,7.33,7.35,1.95,3.74,4.47,2.29,4.78,1.99,3.64
CGAACTAGGTCACCAGGTCAGTGAAGAGGTTGGA,4.69,3.38,0.525,2.7,-0.48,5.78,9.48,7.31,5.4,7.06,8.35,8.61,0.92,2.94,3.16,0.301,4.36,1.02,4.61
CGAACTAGGTCAAAGGACAGTGCAAGGCGACGTA,4.07,2.5,0.126,1.63,-0.463,5.41,10.3,8.27,8.02,9.07,7.81,8.11,-0.34,0.639,1.31,-0.108,2.14,-0.256,4.02
CGAACTAGGTCAAAGGACCGTGAAAGGCGACGTA,3.56,2.39,0.0544,1.48,-0.478,4.99,8.12,6.9,5.98,7.29,7.75,8.21,0.0403,0.811,0.907,-0.51,1.44,-0.512,3.69
CGAACTAGGTCAAAGGACAGTGAGAGGCGACGTA,4.2,2.38,-0.449,1.41,-0.441,5.65,10.3,8.86,8,9.29,7.99,8.52,1.52,1.96,0.82,-0.246,2.11,0.479,3.81
CGAACTAGGTCAAAGGACAGTGTAAGGCGACGTA,3.76,2.6,-0.176,1.73,-0.314,5.13,9.94,8.19,6.9,8.83,7.92,7.95,-0.12,0.849,1.19,-0.0737,2.22,0.371,3.91
CGAACTAGGTCCCCAGGACAGTGAAGAGGTTGGA,-0.407,-0.759,-0.417,-0.926,-1.3,0.171,0.418,0.762,-0.453,0.0759,3.03,2.5,-1.06,-0.774,-0.741,-0.316,-0.649,-0.996,0.0236

# Source: the supplement of paper PMC6555819
